Screening results from PubChem BioAssay.
HPGD inh – HPGD (human) dehydrogenase inhibition; hit rate 4.3% among 150,000; purified HPGD, NADH fluorescence kinetic, PGE2 substrate; Potency, µM, for inactives: at the top dose activity change, negative = inhibition, usual class: inhibitors; P15428; active = well fitted inhibition curve with a large enough effect, not every such curve was filed as active; inconclusive = small, poorly fitted or top-dose-only effect, or another doubt; inactive = no such curve, though single readings can be large or run the other way; note: % is set by controls: 0 for no effect and ±100 for the full control effect
Target sequence (P15428 whole entry, looked up): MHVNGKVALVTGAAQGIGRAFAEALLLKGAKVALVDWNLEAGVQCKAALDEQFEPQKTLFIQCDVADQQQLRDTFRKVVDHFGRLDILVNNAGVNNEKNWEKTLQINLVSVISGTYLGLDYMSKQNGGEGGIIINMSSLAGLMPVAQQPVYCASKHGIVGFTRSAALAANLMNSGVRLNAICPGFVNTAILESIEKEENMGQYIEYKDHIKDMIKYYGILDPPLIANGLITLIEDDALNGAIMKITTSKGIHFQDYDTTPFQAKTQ
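NADH formation kinetics: reaction with 30 uM PGE2 and 1 mM NAD+ (final), 20 nM enzyme, Tris-HCl pH 8 with Tween 20, after 15 min compound preincubation at room temperature. Fluorescence change, last versus first of five reads.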
Lamin A splicing – LMNA splicing modulation; AID 1487; hit rate 0.01% among 200,000; Potency, µM (titrated, usually from 46.1 µM), without a hit: at the highest dose ratio change, negative = inhibition, hits mostly inhibitors; HeLa LMNA splicing GFP/RFP minigene ratio, 48 h; active = well fitted inhibition curve with a large enough effect in the signal ratio, with a control signal flat, not every such curve was filed as active; inconclusive = small, poorly fitted or top-dose-only effect, or effect the other way, or a change in a side signal; the % refers to the signal ratio; note: % is set by controls: 0 for no effect and ±100 for the full control effect
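S3 HeLa cells stably expressing lamin A-EGFP splicing minigene plus DsRed2, 600 cells/well, 48 h compound exposure at 37C. Laser-scanning cytometry; analysed as GFP (500-530 nm)/RFP (575-640 nm) total intensity ratio; 0.5% DMSO vehicle.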
HttQ103 aggreg – inhibitors of mutant huntingtin aggregate formation in PC12 cells; PC12 HttQ103-GFP aggregates, Acumen cytometry, 40 h; Potency, µM (highest dose often 46.1 µM), for inactives: at the highest dose activity change, negative = inhibition, actives largely listed as inhibitors; hit rate 1.1% among 220,000; note: % is set by controls: 0 for no effect and ±100 for the full control effect; nearly all actives have a fitted effect of over 60% in size
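Read-out: GFP aggregate count by laser scanning cytometer (488 nm excitation, 500-530 nm emission, 1–25 µm objects >6 SD above background). Cells: PC12, inducible HTTex1-Q103-GFP, 100 nM tebufenozide; compounds titrated.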
KinaseGlo FLuc – blocks Kinase-Glo luciferase, a counter-screen artifact; Q27757; Kinase-Glo luciferase, ATP luminescence, 8 min; Potency, µM (highest dose often 38.3 µM), for the others: at the top dose activity change, negative = inhibition, usual class: inhibitors; hit rate 0.28% among 200,000; note: % is set by controls: 0 for no effect and ±100 for the full control effect; nearly all actives have a fitted effect of over 60% in size
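Light output from Kinase-Glo luciferase with luciferin and 10 uM ATP in 50 mM imidazole pH 7.2, KCl, MgCl2, Tween 20, BSA; compound pin-delivered, 8-min ambient incubation, then luminescence read.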
HTT ATP protect – protects HTT-Q103 PC12 cells, measured by ATP | hit rate 0.14% among 230,000 | Potency, µM (titrated, usually from 56.4 µM), inactives show cytoprotection (ATP increase), usual class: activators | PC12 HTT-Q103 induced, cytoprotection, ATP luminescence, 40 h; note: % of control where 0% means no effect; nearly all actives have a fitted effect of over 45% in size
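ATP quantification (ATPlite) reports survival of PC12 cells in which tebufenozide, 100 nM final, switches on Htt exon 1 with 103 glutamines linked to GFP; compounds are titrated.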
ALDH1A1 block – inhibitors of human aldehyde dehydrogenase 1A1; P00352; Purified ALDH1A1, NADH fluorescence, propionaldehyde substrate; Potency, µM (titrated, usually from 75.3 µM), without a hit: top-dose activity, negative = inhibition, most hits filed as inhibitors; hit rate 7.3% among 220,000; AID 1030; active = well fitted inhibition curve with a large enough effect, not every such curve was filed as active; inconclusive = small, poorly fitted or top-dose-only effect, or another doubt; inactive = no such curve, though single readings can be large or run the other way;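 note: plate controls were no enzyme wells and a reference inhibitor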
Target sequence (P00352 whole entry, looked up): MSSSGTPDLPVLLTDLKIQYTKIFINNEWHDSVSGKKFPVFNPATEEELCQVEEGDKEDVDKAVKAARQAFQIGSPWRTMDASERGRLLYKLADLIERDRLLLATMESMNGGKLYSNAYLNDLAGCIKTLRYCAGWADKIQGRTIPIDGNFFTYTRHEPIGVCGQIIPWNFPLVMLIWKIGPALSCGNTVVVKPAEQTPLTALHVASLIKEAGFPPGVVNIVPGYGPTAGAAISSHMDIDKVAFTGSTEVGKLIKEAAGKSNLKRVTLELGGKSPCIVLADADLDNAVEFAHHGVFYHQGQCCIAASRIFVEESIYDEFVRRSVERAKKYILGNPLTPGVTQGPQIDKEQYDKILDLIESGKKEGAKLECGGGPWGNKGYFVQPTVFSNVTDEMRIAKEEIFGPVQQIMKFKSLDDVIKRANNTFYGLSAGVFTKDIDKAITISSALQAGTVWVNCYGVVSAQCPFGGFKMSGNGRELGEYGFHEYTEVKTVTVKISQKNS
* hit, by the source's call; ? = inconclusive; nt = no result shown; [ ] = another dose, or the depositor's remark. Compounds with a hit are over-represented: about 9% of the library has one in this group of screens. Unless noted, calls come from the whole dose curve; as a rule, active = well fitted curve in the direction sought with a large enough effect; inconclusive = small, poorly fitted or top-dose-only effect, or another doubt; inactive = no such curve, though single readings can be large; an effect the other way counts as inactive or inconclusive. Potency is the fitted concentration of half-maximal effect.

SMILES	HPGD inh	Lamin A splicing	HttQ103 aggreg	KinaseGlo FLuc	HTT ATP protect	ALDH1A1 block
CN(C)CCN1C(=O)C(O)=C(C(=O)c2cc3ccccc3o2)C1c1ccc(N(C)C)cc1 (stereo not given)	-12%	-17%	-26%	-1%	-7%	28µM*
CCC(=O)N1CCN(c2ccccc2NC(=S)NC(=O)c2cccc([N+](=O)[O-])c2)CC1	nt	?	21%	-2%	nt	14µM*
COc1ccc(-c2ccc(C#N)c(SCC(=O)Nc3sc4c(c3C#N)CCC4)n2)cc1OC	?	-5%	3%	-3%	-1%	-10%
CCOC(=O)c1c(C)nc2sc3c(c2c1-c1ccc(OC)cc1)NC(c1ccccc1)NC3=O (stereo not given)	121%	14%	6%	-1%	-38%	?
COc1ccc(-n2c(=O)/c(=C\c3cccs3)s/c2=C(/C#N)C(=O)N2CCN(C)CC2)cc1	nt	nt	-5%	-4%	-13%	7.1µM*
O=C(c1ccc(C(F)(F)F)cc1)N1CCCCC1	2.8µM*	-7%	-8%	5%	2%	-3%
CCCCn1c2c(c(=N)c3c1CCC3)CCC2	-11%	?	?	-4%	-28%[0.074 µM]	-4%
CCCCCC[N+](C)(C)CCSSCC[N+](C)(C)CCCCCC	nt	nt	-8%[9.22 µM]	nt	10%[10 µM]	nt
CC(C)OC(=O)[C@@H]1C=C[C@H](C)[C@@H](CCCCOCc2ccccc2)O1	-10%	nt	nt	0%	-8%	2%
O=C(c1ccccc1F)c1cc2c(cc1[N+](=O)[O-])OCCO2	nt	16%[46 µM]	-15%[9.22 µM]	2%	-43%	11µM*
CCC(CC)NC(=O)c1ccc2c(c1)OCCO2	-24%	-6%	-10%	16%	-11%	8%
O=C(CCN1CCCCC1)c1ccc2c(c1)OCCO2	-15%	-19%	18%	0%	-1%[0.074 µM]	0.1µM*
Cc1cccc(NS(=O)(=O)c2cccs2)c1	28µM*	14%	-15%	0%	9%	9%
COCCCNC(=O)Nc1ccc2c(c1)N(C)C(=O)CS2	-11%	15%	-5%	18%	2%	17%
CC1CCCN(C(=O)C2CCN(S(=O)(=O)c3cccc4cccnc34)CC2)C1 (stereo not given)	14µM*	2%	?	0%	-16%	?
COCCCn1c(SCC(=O)N2CC(=O)Nc3ccccc32)nnc1-c1ccoc1C	-12%	2%	10%	2%	-5%	-7%
CCN(CC)C(=O)c1ccc2c(=O)n(CCOC)c(=S)[nH]c2c1	14µM*	0%	-17%	-4%	12%	11µM*
COc1ccc(-c2csc(Nc3ccccc3)[n+]2Cc2ccccc2)cc1	nt	-25%[46 µM]	-31%	0%	-54%	?
CC(C)COc1cccc(C(=O)NC(=S)Nc2cccc(NC(=O)c3ccccc3Cl)c2)c1	-7%	2%	15%	1%	24%[10 µM]	10µM*
O=C(NCc1ccc2c(c1)CCN2C(=O)c1ccc(F)cc1)c1ccco1	nt	-4%[46 µM]	nt	nt	nt	nt
O=C(CN1C(=O)c2ccc([N+](=O)[O-])cc2C1=O)NCc1ccco1	nt	nt	2%	0%	-10%	-1%
O=c1c(-c2ccco2)[n+]([O-])c2ccccc2n1OCc1ccccc1[N+](=O)[O-]	nt	nt	3%	0%	-25%	14µM*
Cc1ccc(-c2cc(-c3ccccc3)[nH]c(=S)c2C#N)cc1	-11%	-4%	18%	3%	34%[10 µM]	?
Cc1cc(O)c(C(C)C)cc1N=Nc1ccccc1C(=O)O	nt	nt	24%[9.22 µM]	nt	19%[10 µM]	nt
COc1ccc(-c2nc3cc(NC(=O)Cc4ccc(OC)c(OC)c4)ccc3o2)cc1	?	?	-18%	4%	12%[10 µM]	?
SMILES	HPGD inh	Lamin A splicing	HttQ103 aggreg	KinaseGlo FLuc	HTT ATP protect	ALDH1A1 block
CC(C)(C)c1ccc(/C=C/C(=O)c2ccc(NC3=NCCCS3)cc2)cc1	20µM*	?	-3%	4%	12%[10 µM]	20%
CCCC(=O)c1ccc(N2CCCCCC2)c(F)c1	16µM*	-3%	-13%	1%	-5%	?
O=C1OCCC1Sc1nc2ccccc2n1Cc1ccccc1 (stereo not given)	0%	-5%	-9%	0%	8%[0.074 µM]	-10%
O=C(NCc1ccccc1)c1cccc(Br)n1	32µM*	3%	11%	2%[39.9 µM]	-21%	-13%
N#C/C(=C\c1ccc([N+](=O)[O-])cc1)c1nc(C2CC2)cs1	-5%	-7%	-3%	-1%	5%[10 µM]	-1%
CCOC(=O)C1CCCN(S(=O)(=O)c2ccc(C)cc2)C1 (stereo not given)	-12%	-16%	-24%	2%	1%[10 µM]	8.9µM*
O=C(NCCN1C(=O)CSC1=O)C1CC(=O)N(c2ccccc2)C1 (stereo not given)	-1%	3%	-6%	-4%	15%	-7%
O=C(N/N=C\c1cccc(O)c1)c1ccncc1	-8%	nt	nt	-2%[7.66 µM]	-6%[10 µM]	-11%[13.5 µM]
COc1ccc(OC)c2[nH]c(=O)c(CCNS(=O)(=O)c3ccccc3)cc12	-26%	10%	10%	3%	13%	7.1µM*
CCOc1cc(/C=C2\SC(=S)N(N3CCOCC3)C2=O)ccc1O	nt	nt	4%[9.22 µM]	nt	16%[10 µM]	nt
Cc1ccc(N/C=C(\C2OC(=O)c3ccccc32)[N+](=O)[O-])c(C)c1 (stereo not given)	nt	nt	1%	1%	9%	3.5µM*
CCSc1nnc(NC(=O)CSc2nnc(CNC(=O)c3ccc(OC)cc3)o2)s1	-16%	1%	-1%	-3%	nt	?
COc1ccc(OC)c(-c2csc(NC(=O)c3ccc4c(c3)OCO4)n2)c1	nt	0%[46 µM]	2%	1%	-38%	-7%
Nc1nc2ccc(S(=O)(=O)N3CCCCC3)cc2s1	14µM*	-14%	21%	-1%	7%[10 µM]	6.3µM*
COCC(=O)N1CCCC(CNS(=O)(=O)c2ccc(OC)cc2)C1 (stereo not given)	nt	-1%[46 µM]	25%[9.22 µM]	3%	25%[10 µM]	-8%
COc1ccc(Oc2ncc3nc(C)c(=O)n(Cc4ccc(F)cc4)c3n2)cc1	-19%	nt	nt	-1%	16%	25µM*
Oc1ccc(Nc2nc(-c3ccc(O)cc3)cs2)cc1	?	?	?	-1%	-5%[10 µM]	22µM*
Cc1ccc(S(=O)(=O)NC(CC(=O)NC2CCCC2)c2ccco2)cc1 (stereo not given)	-7%	-5%	21%	1%	6%[10 µM]	14µM*
CCc1ccc(N2C(=O)CC(N3CCC(C(=O)OC)CC3)C2=O)cc1 (stereo not given)	0%	-7%	-3%	-2%	6%	?
CCOc1ccc(N(CC(=O)Nc2cccc(Cl)c2)S(=O)(=O)c2c(C)noc2C)cc1	-13%	-21%	22µM*	15%	3%	8%
O=C(CCCCCn1c(SCc2ccncc2)nc2ccccc2c1=O)NCc1ccco1	18µM*	-18%	17%	0%	19%[10 µM]	25µM*
COc1ccc(NS(=O)(=O)c2ccc(N3CCCC3)c(NC(=S)Nc3ccc(SC(F)F)cc3)c2)cc1	3.5µM*	?	-5%	0%	24%[10 µM]	3.5µM*
CCOC(=O)C1CCCN(C2CC(=O)N(c3ccc(C(C)C)cc3)C2=O)C1 (stereo not given)	nt	nt	4%[9.22 µM]	1%	3%[10 µM]	10µM*
Cc1ccc(-c2ccccc2)n1-c1ccc(C(=O)O)cc1	-5%	-2%	?	0%	9%[10 µM]	25µM*
